{
  "source": "paper PMC11062922",
  "about": "(Nature Chemical Biology, 2023)",
  "tested_on": "ERN1",
  "conditions": "read-out: apparent Kd, n = 1",
  "note": "Like-named read-outs stand apart in the source and are kept apart here.",
  "data": [
    {"substance": "Lestaurtinib", "values": [
      {"measurement": "potency estimated from few doses", "setting": "compound concentrations:100 nM and 1000 nM (sheet 'Lestaurtinib' of Supplementary Table 1),run:Lestaurtinib_02422_R1,Plate:MR006", "value": 64.3, "unit": "nM"},
      {"measurement": "potency estimated from few doses", "setting": "compound concentrations:100 nM and 1000 nM (sheet 'Lestaurtinib' of Supplementary Table 1),run:Lestaurtinib_02422_R2,Plate:MR006", "value": 68.1, "unit": "nM"},
      {"measurement": "potency estimated from few doses", "setting": "compound concentrations:100 nM and 1000 nM (sheet 'Lestaurtinib' of Supplementary Table 1),run:Lestaurtinib_02422_R3,Plate:MR006", "value": 67.9, "unit": "nM"},
      {"measurement": "potency estimated from few doses", "setting": "compound concentrations:100 nM and 1000 nM (sheet 'Lestaurtinib' of Supplementary Table 1),run:Lestaurtinib_02438_R1,Plate:MR008", "value": 49.4, "unit": "nM"},
      {"measurement": "potency estimated from few doses", "setting": "compound concentrations:100 nM and 1000 nM (sheet 'Lestaurtinib' of Supplementary Table 1),run:Lestaurtinib_02438_R2,Plate:MR008", "value": 63.9, "unit": "nM"},
      {"measurement": "potency estimated from few doses", "setting": "compound concentrations:100 nM and 1000 nM (sheet 'Lestaurtinib' of Supplementary Table 1),run:Lestaurtinib_02438_R3,Plate:MR008", "value": 64.3, "unit": "nM"},
      {"measurement": "potency estimated from few doses", "setting": "compound concentrations:100 nM and 1000 nM (sheet 'Lestaurtinib' of Supplementary Table 1),run:Lestaurtinib_02443_R1,Plate:MR009", "value": 67.3, "unit": "nM"},
      {"measurement": "potency estimated from few doses", "setting": "compound concentrations:100 nM and 1000 nM (sheet 'Lestaurtinib' of Supplementary Table 1),run:Lestaurtinib_02443_R2,Plate:MR009", "value": 58.1, "unit": "nM"},
      {"measurement": "potency estimated from few doses", "setting": "compound concentrations:100 nM and 1000 nM (sheet 'Lestaurtinib' of Supplementary Table 1),run:Lestaurtinib_02443_R3,Plate:MR009", "value": 63.3, "unit": "nM"},
      {"measurement": "potency estimated from few doses", "setting": "compound concentrations:100 nM and 1000 nM (sheet 'Lestaurtinib' of Supplementary Table 1),run:Lestaurtinib_02473_R1,Plate:MR010", "value": 52.6, "unit": "nM"},
      {"measurement": "potency estimated from few doses", "setting": "compound concentrations:100 nM and 1000 nM (sheet 'Lestaurtinib' of Supplementary Table 1),run:Lestaurtinib_02473_R2,Plate:MR010", "value": 60.5, "unit": "nM"},
      {"measurement": "potency estimated from few doses", "setting": "compound concentrations:100 nM and 1000 nM (sheet 'Lestaurtinib' of Supplementary Table 1),run:Lestaurtinib_02473_R3,Plate:MR010", "value": 69.9, "unit": "nM"},
      {"measurement": "potency estimated from few doses", "setting": "compound concentrations:100 nM and 1000 nM (sheet 'Lestaurtinib' of Supplementary Table 1),run:Lestaurtinib_02482_R3,Plate:MR011", "value": 54.1, "unit": "nM"},
      {"measurement": "potency estimated from few doses", "setting": "compound concentrations:100 nM and 1000 nM (sheet 'Lestaurtinib' of Supplementary Table 1),run:Lestaurtinib_02487_R1,Plate:MR012", "value": 58.2, "unit": "nM"},
      {"measurement": "potency estimated from few doses", "setting": "compound concentrations:100 nM and 1000 nM (sheet 'Lestaurtinib' of Supplementary Table 1),run:Lestaurtinib_02496_R1,Plate:MR013", "value": 79.9, "unit": "nM"},
      {"measurement": "potency estimated from few doses", "setting": "compound concentrations:100 nM and 1000 nM (sheet 'Lestaurtinib' of Supplementary Table 1),run:Lestaurtinib_02496_R2,Plate:MR013", "value": 82.7, "unit": "nM"},
      {"measurement": "potency estimated from few doses", "setting": "compound concentrations:100 nM and 1000 nM (sheet 'Lestaurtinib' of Supplementary Table 1),run:Lestaurtinib_02496_R3,Plate:MR013", "value": 62.6, "unit": "nM"},
      {"measurement": "potency estimated from few doses", "setting": "compound concentrations:100 nM and 1000 nM (sheet 'Lestaurtinib' of Supplementary Table 1),run:Lestaurtinib_02566_R2,Plate:MR014", "value": 99.9, "unit": "nM"},
      {"measurement": "potency estimated from few doses", "setting": "compound concentrations:100 nM and 1000 nM (sheet 'Lestaurtinib' of Supplementary Table 1),run:Lestaurtinib_02572_R2,Plate:MR015", "value": 67.3, "unit": "nM"},
      {"measurement": "potency estimated from few doses", "setting": "compound concentrations:100 nM and 1000 nM (sheet 'Lestaurtinib' of Supplementary Table 1),run:Lestaurtinib_02577_R1,Plate:MR016", "value": 81.4, "unit": "nM"},
      {"measurement": "potency estimated from few doses", "setting": "compound concentrations:100 nM and 1000 nM (sheet 'Lestaurtinib' of Supplementary Table 1),run:Lestaurtinib_02577_R2,Plate:MR016", "value": 61.5, "unit": "nM"},
      {"measurement": "potency estimated from few doses", "setting": "compound concentrations:100 nM and 1000 nM (sheet 'Lestaurtinib' of Supplementary Table 1),run:Lestaurtinib_02577_R3,Plate:MR016", "value": 56.2, "unit": "nM"},
      {"measurement": "potency estimated from few doses", "setting": "compound concentrations:100 nM and 1000 nM (sheet 'Lestaurtinib' of Supplementary Table 1),run:Lestaurtinib_02584_R1,Plate:MR017", "value": 49.6, "unit": "nM"},
      {"measurement": "potency estimated from few doses", "setting": "compound concentrations:100 nM and 1000 nM (sheet 'Lestaurtinib' of Supplementary Table 1),run:Lestaurtinib_02584_R2,Plate:MR017", "value": 50.5, "unit": "nM"},
      {"measurement": "potency estimated from few doses", "setting": "compound concentrations:100 nM and 1000 nM (sheet 'Lestaurtinib' of Supplementary Table 1),run:Lestaurtinib_02584_R3,Plate:MR017", "value": 79.4, "unit": "nM"},
      {"measurement": "potency estimated from few doses", "setting": "compound concentrations:100 nM and 1000 nM (sheet 'Lestaurtinib' of Supplementary Table 1),run:Lestaurtinib_02601_R1,Plate:MR018", "value": 73.5, "unit": "nM"},
      {"measurement": "potency estimated from few doses", "setting": "compound concentrations:100 nM and 1000 nM (sheet 'Lestaurtinib' of Supplementary Table 1),run:Lestaurtinib_02601_R2,Plate:MR018", "value": 93.1, "unit": "nM"},
      {"measurement": "potency estimated from few doses", "setting": "compound concentrations:100 nM and 1000 nM (sheet 'Lestaurtinib' of Supplementary Table 1),run:Lestaurtinib_02601_R3,Plate:MR018", "value": 63.8, "unit": "nM"},
      {"measurement": "potency estimated from few doses", "setting": "compound concentrations:100 nM and 1000 nM (sheet 'Lestaurtinib' of Supplementary Table 1),run:Lestaurtinib_02606_R1,Plate:MR019", "value": 79.4, "unit": "nM"},
      {"measurement": "potency estimated from few doses", "setting": "compound concentrations:100 nM and 1000 nM (sheet 'Lestaurtinib' of Supplementary Table 1),run:Lestaurtinib_02606_R2,Plate:MR019", "value": 83.8, "unit": "nM"},
      {"measurement": "potency estimated from few doses", "setting": "compound concentrations:100 nM and 1000 nM (sheet 'Lestaurtinib' of Supplementary Table 1),run:Lestaurtinib_02606_R3,Plate:MR019", "value": 87.5, "unit": "nM"},
      {"measurement": "potency estimated from few doses", "setting": "compound concentrations:100 nM and 1000 nM (sheet 'Lestaurtinib' of Supplementary Table 1),run:Lestaurtinib_02624_R1,Plate:MR020", "value": 87.4, "unit": "nM"},
      {"measurement": "potency estimated from few doses", "setting": "compound concentrations:100 nM and 1000 nM (sheet 'Lestaurtinib' of Supplementary Table 1),run:Lestaurtinib_02624_R2,Plate:MR020", "value": 94.5, "unit": "nM"},
      {"measurement": "potency estimated from few doses", "setting": "compound concentrations:100 nM and 1000 nM (sheet 'Lestaurtinib' of Supplementary Table 1),run:Lestaurtinib_02624_R3,Plate:MR020", "value": 93.4, "unit": "nM"},
      {"measurement": "potency estimated from few doses", "setting": "compound concentrations:100 nM and 1000 nM (sheet 'Lestaurtinib' of Supplementary Table 1),run:Lestaurtinib_02724_R1,Plate:MR021", "value": 90.7, "unit": "nM"},
      {"measurement": "potency estimated from few doses", "setting": "compound concentrations:100 nM and 1000 nM (sheet 'Lestaurtinib' of Supplementary Table 1),run:Lestaurtinib_02724_R2,Plate:MR021", "value": 92.1, "unit": "nM"},
      {"measurement": "potency estimated from few doses", "setting": "compound concentrations:100 nM and 1000 nM (sheet 'Lestaurtinib' of Supplementary Table 1),run:Lestaurtinib_02724_R3,Plate:MR021", "value": 78.5, "unit": "nM"},
      {"measurement": "potency estimated from few doses", "setting": "compound concentrations:100 nM and 1000 nM (sheet 'Lestaurtinib' of Supplementary Table 1),run:Lestaurtinib_02741_R1,Plate:MR023", "value": 83.9, "unit": "nM"},
      {"measurement": "potency estimated from few doses", "setting": "compound concentrations:100 nM and 1000 nM (sheet 'Lestaurtinib' of Supplementary Table 1),run:Lestaurtinib_02741_R2,Plate:MR023", "value": 80, "unit": "nM"},
      {"measurement": "potency estimated from few doses", "setting": "compound concentrations:100 nM and 1000 nM (sheet 'Lestaurtinib' of Supplementary Table 1),run:Lestaurtinib_02741_R3,Plate:MR023", "value": 69.3, "unit": "nM"},
      {"measurement": "potency estimated from few doses", "setting": "compound concentrations:100 nM and 1000 nM (sheet 'Lestaurtinib' of Supplementary Table 1),run:Lestaurtinib_02748_R3,Plate:MR024", "value": 74.4, "unit": "nM"},
      {"measurement": "potency estimated from few doses", "setting": "compound concentrations:100 nM and 1000 nM (sheet 'Lestaurtinib' of Supplementary Table 1),run:Lestaurtinib_02752_R2,Plate:MR025", "value": 57.7, "unit": "nM"}
    ]}
  ]
}
